Our source for the viability (% of control) and Potency values is PubChem BioAssay (NCATS).

Where “and” joins values, the source holds several entries; their conditions need not be identical. Equal entries are not always repeated. Results filed as inconclusive are left out. Calls of active or inactive are those of the source. Unless noted, calls come from the whole dose curve; as a rule, active = well fitted curve in the direction sought with a large enough effect; inconclusive = small, poorly fitted or top-dose-only effect, or another doubt; inactive = no such curve, though single readings can be large; an effect the other way counts as inactive or inconclusive.

Assay [1] can be described thus: High-throughput drug toxicity screening in the BPDCN cell line Cal-1 (AID 1224825; call rule not given here). The following applies: Cal-1 BPDCN cell viability, qHTS; at 45.8 µM (top of the series) unless noted. In outline:
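Exponentially growing Cal-1 cells, 500 per well in phenol red-free RPMI with 10% FBS, were exposed to compounds for 48 h at 37 °C, 5% CO2. Viability was read by CellTiter-Glo luminescence and normalised to DMSO (100%) and 9.2 uM bortezomib (0%).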
In general terms: Quantitative high-throughput screening tests each substance at several concentrations.

A short description of assay [2]: qHTS assay for measurement of the activity of small molecule inhibitors on Zika virus induced Caspase-3 activity in human iPSC derived neural progenitor cells (hNPCs) (AID 1224857). Note: nearly all actives have a fitted effect of over 65% in size. Note: potency is the fitted concentration of half-maximal effect. In outline:
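Values are percent inhibition of virus-induced caspase-3/7 signal, scaled between uninfected cells and ZIKV-infected cells. Infection used 2 FFU/cell for 6 h after 1 h compound exposure.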

The nature of assay [3]: qHTS assay for measurement of the activity of small molecule inhibitors on Zika virus induced Caspase-3 activity in human astrocytoma cells (AID 1224859).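 Note: plate controls were ZIKV-infected untreated cells for no effect and uninfected cells for full effect.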 In a few lines: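 Compound added 1 h pre-infection; ZIKV 2 FFU/cell on SNB-19 cells, 6 h, 37 C/5% CO2. Caspase-Glo 3/7 luminescence; values as % inhibition of ZIKV-induced caspase activity.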
Assay [4] can be described thus: qHTS Screen of the MIPE 4.0 Collection Against Ewings Sarcoma (RDES) (AID 1259252). Note: nearly all actives have a fitted effect of over 35% in size. Note: potency is the fitted concentration of half-maximal effect. In a few lines: (§1)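 Compound titrations go onto adherent log-phase cells 4 h after seeding, incubate 48 h at 37C, then CellTiter-Glo luminescence reports viability relative to DMSO and cell-free controls.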
Assay [5] is described as follows: qHTS Screen of the MIPE 4.0 Collection Against Ewings Sarcoma (EW8) (AID 1259255).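 For viability: 100% = DMSO-treated cells and 0% = medium-only wells without cells.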 Note: nearly all actives have a fitted effect of over 35% in size. Note: potency is the fitted concentration of half-maximal effect. In a few lines:
as §1

Assay [6] is described as follows: qHTS Screen of the MIPE 4.0 Collection Against Ewings Sarcoma (TC32) (AID 1259256). Note: nearly all actives have a fitted effect of over 45% in size. Note: potency is the fitted concentration of half-maximal effect. In outline:
as §1

Assay [7] in a line: qHTS assay to identify small molecule inhibitors of chordoma cells - UCH-1 (AID 1259355). Note: nearly all actives have a fitted effect of over 55% in size. Note: potency is the fitted concentration of half-maximal effect. In a few lines:
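Luminescent ATP read-out (CellTiter-Glo, 30min at room temperature) measured viability of UCH-1 cells exposed for 48hr to test drugs at 15 concentrations, co-dosed with a five-agent combination of auranofin, camptothecin, doxorubicin, rubitecan and topotecan.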

Assay [8] can be described thus: qHTS assay to identify small molecule inhibitors of chordoma cells - UCH-2 (AID 1259356). Note: potency is the fitted concentration of half-maximal effect.
Assay [9] in a line: Identifying Small Molecule Inhibitors of Pancreatic Cancer Stem Cells (SN12C, Adherent) (AID 1259358).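 Note: cell survival measured after 48 h of compound exposure.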 Note: potency is the fitted concentration of half-maximal effect. In a few lines: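 Viability is scored by CellTiter-Glo luminescence 48 h after dosing, expressed as percent activity against vehicle and no-cell references. Spheroid formats rely on cells cultured 14 days in stem cell media beforehand.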
Assay [10] is described as follows: Identifying Small Molecule Inhibitors of Pancreatic Cancer Stem Cells (SN12C, Spheroid) (AID 1259360).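 Note: 100% = DMSO-treated cells and 0% = wells without cells.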 The following applies: Potency: SN12C spheroid viability. In a few lines: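 Monolayer and spheroid cultures are compared. Spheroids form over 14 days in stem cell medium on hydrogel-coated low-attachment plates, then are exposed to compound for 48 h before CellTiter-Glo luminescence.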

The nature of assay [11]: P-glycoprotein substrates identified in KB-8-5-11 adenocarcinoma cell line, qHTS therapeutic library screen (AID 1346987). Note: nearly all actives have a fitted effect of over 65% in size. Note: potency is the fitted concentration of half-maximal effect. In outline:
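P-gp-mediated resistance screen: KB-8-5-11 cells treated 72 h with compounds in dose-response. CellTiter-Glo viability.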

Assay [12] is described as follows: NS1 protein of Zika virus - qHTS assay to identify small molecule inhibitors in human HEK 293 cells (AID 1347053).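 Note: plate controls were infected untreated cells for no effect and uninfected cells for full effect; nearly all actives have a fitted effect of over 55% in size.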 In outline:
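HEK 293; 20 h pre-culture, 37 C/5% CO2; cpd 1 h pre-infection; ZIKV MR766, MOI = 0.5, 24 h, 37 C; TR-FRET NS1 readout (two anti-NS1 Abs); norm. to no-virus vs infected.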

The nature of assay [13]: qHTS Screen of the MIPE 4.0 Collection Against Ewings Sarcoma (TC71) (AID 1259253). Note: nearly all actives have a fitted effect of over 40% in size. Note: potency is the fitted concentration of half-maximal effect. In outline:
as §1

Assay [14] can be described thus: P-glycoprotein substrates identified in KB-3-1 adenocarcinoma cell line, qHTS therapeutic library screen (AID 1346986). Note: nearly all actives have a fitted effect of over 60% in size. In outline: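 KB-3-1 parental cells and P-gp-overexpressing KB-8-5-11 (colchicine omitted during assay) plated at 500 cells/well, dosed in dose-response, incubated 72 h at 37 degree C. CellTiter-Glo luminescence read; KB-8-5-11 also tested with tariquidar.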

`Nc1cccc2c1CN(C1CCC(=O)NC1=O)C2=O` (stereo unspecified): the viability (% of control) in assay [1] is 101% [at 92.2 µM]. In addition, the Potency result in [2], in assay [3], in [4], in assay [5], in assay [6] and in [7] was “inactive” throughout. Also, the Potency entry in assay [8], in assay [9], in assay [10], in [11] and in assay [12] was “inactive” throughout.

With `COc1cc(OC)c(C(=O)CCCN2CCCC2)c(OC)c1`, the viability (% of control) in assay [1] was found to be 101%. The Potency result in assay [2], in [3], in assay [4], in [5], in [6] and in assay [7] was “inactive” each time. Moreover, the Potency result in assay [8] and in assay [12] was “inactive” throughout.

Take `O=c1oc2cc(O)ccc2s1`: in assay [1], the viability (% of control) was 92.8%. Besides, the Potency in assay [2] was 11.8 µM (active); in assay [4], 16.6 µM (active); in assay [5], 13.2 µM (active); in assay [6], 20.9 µM (active). Further, the Potency entry in [3], in assay [7], in [8] and in assay [11] was “inactive” throughout.

Turning to `Cc1cc2c(s1)Nc1ccccc1N=C2N1CCN(C)CC1`, the viability (% of control) in assay [1] is 115%. Besides, the Potency entry in [2], in assay [3], in [4], in assay [13], in assay [5] and in assay [6] was “inactive” throughout. Also, the Potency entry in [7], in [8], in assay [14] and in assay [12] was “inactive” each time.

Turning to `Cc1ccc(Nc2nccc(N(C)c3ccc4c(C)n(C)nc4c3)n2)cc1S(N)(=O)=O`, the viability (% of control) in assay [1] was determined as 62.5%. Besides, the Potency entry in assay [2], in [3], in [5], in assay [6], in [10] and in assay [12] was “inactive” each time. In addition, the results for the Potency in assay [4] and in assay [9] were 11.8 µM (active) and 18.7 µM (active), respectively.

Turning to `CN(C)CCc1c[nH]c2ccc(Cn3cncn3)cc12`, in assay [1], the viability (% of control) amounted to 54.2%. Also, the Potency entry in assay [2], in [3], in assay [4], in assay [13], in [5] and in assay [6] was “inactive” throughout. For the same molecule, the Potency result in assay [7], in [8], in [14] and in assay [12] was “inactive” in each case.

For `CC(C)[N+]1(C)[C@@H]2CC[C@H]1CC(OC(=O)C(CO)c1ccccc1)C2` (stereo partly specified), in assay [1], the viability (% of control) came to 31.8%. Moreover, the Potency entry in assay [2], in [3], in assay [4], in assay [5], in [6] and in [7] was “inactive” in each case. For the same molecule, the Potency result in assay [8], in [11] and in assay [12] was “inactive” in each case.

As for `COCCCOc1ccnc(CS(=O)c2nc3ccccc3[nH]2)c1C` (stereo unspecified), the viability (% of control) in assay [1] is 104%. Further, the Potency result in [2], in assay [3], in [4], in assay [5], in assay [7] and in [8] was “inactive” throughout. In assay [14], the Potency entry is “inactive”. Moreover, the Potency in assay [6] was 8.33 µM (active).

With `CN(C)c1ccc2nc3ccc(=[N+](C)C)cc-3sc2c1`, the viability (% of control) in assay [1] was found to be 8.34%. Also, the Potency result in [2], in assay [3] and in assay [12] was “inactive” each time. The Potency is 2.35 µM (active) in assay [4]; 3.72 µM (active) in assay [13]; 4.69 µM (active) in assay [5]; 9.35 µM (active) in assay [6]; 7.94 µM (active) in assay [7]; 14.6 µM (active) in assay [8]. In addition, the Potency in assay [11] was 3.32 µM (active) and 6.51 µM (active).
